Drawing on PubChem BioAssay AID743365 (National Center for Advancing Translational Sciences (NCATS), 2014), this text covers parasite growth, lower = inhibition for 17 molecules.

The nature of the assay: qHTS profiling of inhibitors of Plasmodium falciparum (DD2) proliferation (acoustic dispense). Particulars: P. falciparum Dd2 in erythrocytes, SYBR Green DNA, 72 h; at 49.8 µM (top of the series) unless noted. The text has this: Plasmodium falciparum is a virulent malarial parasite that kills 1-2 million people worldwide each year. Transmitted by mosquitoes, the sporozoite form of the parasite enters the blood stream to infect hepatocytes, where they become merozoites that infect red blood cells (erythrocytes). Within erythrocytes, merozoites begin a […] cycle of growth and division, after which the parasite is released to infect new red blood cells. Gametocytes, which form within erythrocytes as well, circulate in the bloodstream and are ingested by the mosquito, thereby completing the life cycle. To profile malarial isolates for differential chemical responses and to identify inhibitors of malarial growth, an assay that measures P. falciparum growth and replication within erythrocytes was employed. This assay uses a DNA binding fluorescent dye (SYBR Green) to detect parasite DNA following cell lysis. Because mature erythrocytes lack DNA, only Plasmodium-derived DNA is detected.
The SYBR Green viability assay was adapted from a method described previously (Plouffe et al., 2008). For screening 3 ul culture medium was dispensed into 1536 well black clear bottom plates (Aurora Biotechnologies) using a Multidrop Combi (Thermo Fisher Scientific Inc.), 23 nL of compounds in DMSO were added by an acoustic dispenser (EDC Biosystems), and 5 ul of erythrocytes infected with P. falciparum (0.3% parasitemia, 2.5% hematocrit final concentration) were added. The plates were incubated at 37 C in a humidified incubator in 5% CO2 for 72 h, and 2 ul lysis buffer (20 mM Tris HCl, 10 mM EDTA, 0.16% saponin, 1.6% triton X, 10X SYBR Green I supplied as 10,000X […] by Invitrogen) was added to each well. The plates were mixed for 25 sec with gentle shaking and incubated overnight at room temperature in the dark. The following morning, fluorescence intensity at 485(14) nm excitation and 535(25) nm emission wavelengths was measured on an EnVision (Perkin Elmer) plate reader. Plate reads were normalized relative to the control inhibitor (0.29 uM artemisinin) and vehicle (DMSO) wells present on each plate and then corrected by an algorithm using vehicle-only control plates at the beginning and end of the compound plate stack.
Regarding `CC=C(C)C(=O)N[C@@H](c1ccccc1)[C@@H](O)C(=O)O[C@H]1C[C@@]2(O)[C@@H](OC(=O)c3ccccc3)[C@@H]3[C@]4(OC(C)=O)CO[C@@H]4C[C@H](O)[C@@]3(C)C(=O)[C@H](OC(C)=O)C(=C1C)C2(C)C`, the parasite growth, lower = inhibition is 4.37%.
`CC1=C(O)C(=O)C=C2C1=CC=C1[C@@]2(C)CC[C@@]2(C)[C@@H]3C[C@](C)(C(=O)O)CC[C@]3(C)CC[C@]12C`: the parasite growth, lower = inhibition turned out to be 3.33%.
Under `OB1OCc2cc(F)ccc21` stands 88.5%; under `CC(=O)Nc1nnc(S(N)(=O)=O)s1`, 91%; under `CO[C@H]1CCC(O[C@H]2C[C@H]([C@]3(C)CC[C@]4(C[C@H](O)[C@@H](C)[C@@H]([C@@H](C)C=C(C)C(=O)[C@H](C)C[C@H](C)C(=O)O)O4)O3)O[C@]3(O[C@@H]([C@H]4O[C@@](O)(CO)[C@H](C)C[C@H]4C)C[C@H]3C)[C@H]2C)O[C@H]1C` (some centres not stated), 104%.
`CC(=O)N(O)CCCP(=O)(O)O`: the parasite growth, lower = inhibition worked out at 4.17%.
With `C[C@]12O[C@H](C[C@@]1(O)C(=O)O)n1c3ccccc3c3c4c(c5c6ccccc6n2c5c31)CNC4=O`, the parasite growth, lower = inhibition turned out to be 5.95% [at 4.15 µM].
The value for `CN1C(=O)C[C@H](C(=O)N[C@@H](Cc2cnc[nH]2)C(=O)N2CCC[C@@H]2C(N)=O)NC1=O` was 82%.
For the molecule `O=c1[nH]c2ccc(Cl)cc2c(N[C@@H]2CN3CCC2CC3)c1-c1nc2ccccc2[nH]1`, the parasite growth, lower = inhibition amounted to 0.0567%.
In the case of `COC1=CC(C)=C[C@@H](C)[C@@H](O)[C@@H](C)CC(C)=CC=C[C@H](OC)[C@H]([C@@H](C)[C@@H](O)[C@H](C)[C@@]2(O)C[C@@H](O)[C@H](C)[C@@H](C(C)C)O2)OC1=O`, the parasite growth, lower = inhibition stood at 0.538%.
The value for `CC=C1C2C=C(C)CC1(N)c1ccc(=O)[nH]c1C2` (configuration not stated) was 97.1%; that for `C[C@H]1CCCC=CC2C[C@H](O)C[C@@H]2[C@H](O)C=CC(=O)O1` (some centres not stated) was -0.172%.
Take `CC(C)(N)CNC(=O)CC1CCC2(CC1)OOC1(O2)C2CC3CC(C2)CC1C3` (configuration not stated): the parasite growth, lower = inhibition was -0.141%.
As for `COC(=O)[C@@]1(OC)C[C@@H]2O[C@@]1(C)n1c3ccccc3c3c4c(c5c6ccccc6n2c5c31)C(=O)N(C)C4`, the parasite growth, lower = inhibition worked out at 13.1% [at 16.5 µM].
`O=C(C[C@@H]1NCCC[C@@H]1O)Cn1cnc2ccccc2c1=O`: the parasite growth, lower = inhibition was -0.505%.
For `CC(=Cc1csc(C)n1)[C@@H]1C[C@H]2O[C@@H]2CCC[C@H](C)[C@@H](O)[C@@H](C)C(=O)C(C)(C)[C@@H](O)CC(=O)O1`, the parasite growth, lower = inhibition is 3%.
Under `C[C@@H]1C[C@@H]([C@H](O)CC2CC(=O)NC(=O)C2)C(=O)[C@@H](C)C1` stands 0.0707%.
